PubChem BioAssay (NCATS)
Inconclusive results are not listed. The source made the active and inactive calls. Unless noted, calls come from the whole dose curve; as a rule, active = well fitted cell-killing curve with a large enough effect; inconclusive = small, poorly fitted or top-dose-only effect, or effect the other way; inactive = no such curve, though single readings can be large or run the other way.

Legend:
[1] = Quantitative High-Throughput drug screen in 47 multiple myeloma cell lines against the NCATS MIPE library collection: VP6_DJ cell viability assay (AID 1919867); note: nearly all actives have a fitted effect of over 40% in size
Procedure, shortened: (§1)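 Cells were exposed to library compounds for 48 hours, after which ATP was measured by CellTiter-Glo. Signal was taken as median relative luminescence units.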

[2] = Quantitative High-Throughput drug screen in 47 multiple myeloma cell lines against the NCATS MIPE library collection: PE2_PLB cell viability assay (AID 1919869); note: nearly all actives have a fitted effect of over 35% in size
Procedure, shortened: as §1

[3] = Quantitative High-Throughput drug screen in 47 multiple myeloma cell lines against the NCATS MIPE library collection: PCM6_Riken cell viability assay (AID 1919870); note: nearly all actives have a fitted effect of over 30% in size
Procedure, shortened: as §1

[4] = Quantitative High-Throughput drug screen in 47 multiple myeloma cell lines against the NCATS MIPE library collection: OPM2_DSMZ cell viability assay (AID 1919872); note: nearly all actives have a fitted effect of over 30% in size
Procedure, shortened: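 Relative luminescence from CellTiter-Glo served as the viability signal, referenced to DMSO-treated (100%) and cell-free medium (0%) controls. Treatment lasted 48 hours at 37C with 500 cells per well.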

[5] = Quantitative High-Throughput drug screen in 47 multiple myeloma cell lines against the NCATS MIPE library collection: KMS11_JCRBsus cell viability assay (AID 1919873); note: nearly all actives have a fitted effect of over 50% in size
Procedure, shortened: as §1

[6] = Quantitative High-Throughput drug screen in 47 multiple myeloma cell lines against the NCATS MIPE library collection: KMS28BM_JCRB cell viability assay (AID 1919874); note: nearly all actives have a fitted effect of over 35% in size
Procedure, shortened: as §1

[7] = qHTS drug screen for cell cycle checkpoint inhibitors in PARPi-resistant BRCA-mutant ovarian cancer cell lines. (AID 1963452; calls by dose curve); settings: PEO1/OlaR viability, CellTiter-Glo luminescence, 96 h; for Z-AUC: stronger effect = lower value
Procedure, shortened: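 PEO1, PEO4 and PEO1/OlaR ovarian cancer cells, 600 per well, exposed 96 h at 37C to a dilution series. Viability read by CellTiter-Glo luminescence, normalized to DMSO and empty wells; activity summarized as Z-AUC.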

[8] = Quantitative High-Throughput drug screen in 47 multiple myeloma cell lines against the NCATS MIPE library collection: UTMC2_PLB cell viability assay (AID 1919868); note: nearly all actives have a fitted effect of over 55% in size
Procedure, shortened: as §1

[9] = Quantitative High-Throughput drug screen in 47 multiple myeloma cell lines against the NCATS MIPE library collection: RPMI8226_ATCC cell viability assay (AID 1919871); note: nearly all actives have a fitted effect of over 30% in size
Procedure, shortened: as §1

[10] = measured here: PEO1 parental Z-AUC
Potency is the fitted concentration of half-maximal effect.

SMILES | Potency [1] | Potency [2] | Potency [3] | Potency [4] | Potency [5] | Potency [6] | Z-AUC [7] | Z-AUC [7, 10] | Z-AUC ([7]; measured here: PEO4 Z-AUC) | Potency [8] | Potency [9] | Potency [7]
Cc1cc(C(C)(C)C)c(O)c(C)c1CC1=NCCN1 | inactive | inactive | inactive | inactive | inactive | inactive | 1.21 (inactive) | 0.68 | 0.695 |  |  | 
NC(=O)NO | 1.05 µM (active) | 3.32 µM (active) | 2.35 µM (active) | 6.62 µM (active) | 0.526 µM (active) | 0.935 µM (active) | 1.41 (inactive) | 1.02 | 0.874 | 1.66 µM (active) | 3.72 µM (active) | 
COc1cc2nc(N(C)CCCNC(=O)C3CCCO3)nc(N)c2cc1OC (stereo not given) | inactive |  | inactive |  |  |  |  |  |  |  |  | 
CN(Cc1cnc2nc(N)nc(N)c2n1)c1ccc(C(=O)N[C@@H](CCC(=O)O)C(=O)O)cc1 | 0.0662 µM (active) | 0.187 µM (active) | 0.105 µM (active) |  | 0.0935 µM (active) |  | 0.203 (inactive) | 0.268 | 0.255 | 0.166 µM (active) |  | 
O=c1[nH]cc(F)c(=O)[nH]1 | 5.9 µM (active) |  | 10.5 µM (active) | inactive | 13.2 µM (active) | inactive | 0.953 (inactive) | 0.582 | 0.136 | inactive | 0.235 µM (active) | 
OCCN(CCO)c1nc(N2CCCCC2)c2nc(N(CCO)CCO)nc(N3CCCCC3)c2n1 | 23.5 µM (active) |  |  |  | 16.6 µM (active) | 16.6 µM (active) | 1 (inactive) | 0.552 | 0.489 | 20.9 µM (active) |  | 
CN1CCC(=C2c3ccccc3CC(=O)c3sccc32)CC1 | 9.35 µM (active) | 11.8 µM (active) | 14.8 µM (active) |  | inactive |  | 1.25 (inactive) | 1.46 | 0.927 | 10.5 µM (active) | inactive | 
CC[C@@]1(O)C(=O)OCc2c1cc1n(c2=O)Cc2cc3c(CN(C)C)c(O)ccc3nc2-1 | 1.48 µM (active) |  | 1.66 µM (active) | 16.6 µM (active) | 3.72 µM (active) | 0.662 µM (active) | -0.723 (inactive) | -1.25 | -0.128 | 0.0526 µM (active) | 14.8 µM (active) | 
COc1cc2c(c(OC)c1OC)-c1ccc(OC)c(=O)cc1[C@@H](NC(C)=O)CC2 | inactive |  | inactive | inactive | inactive |  | -0.869 (inactive) | -1.12 | -1.62 | inactive |  | 
CC(=O)OCC(CCn1cnc2cnc(N)nc21)COC(C)=O | inactive |  | inactive | inactive | inactive | inactive | 1.18 (inactive) | 1.12 | 1.62 | inactive | inactive | 
CN(C)CCOC(c1ccccc1)c1ccccc1 | 6.62 µM (active) |  | 8.33 µM (active) | inactive |  | 5.9 µM (active) | -0.454 (inactive) | 0.718 | -0.44 | 10.5 µM (active) | inactive | 
CCN1CCCC1CNC(=O)c1cc(S(=O)(=O)CC)c(N)cc1OC (stereo not given) | inactive | inactive | inactive | inactive | inactive | inactive | 1.05 (inactive) | 0.594 | 0.466 | inactive | inactive | 
CC#C[C@]1(O)CC[C@H]2[C@@H]3CCC4=CC(=O)CCC4=C3[C@@H](c3ccc(N(C)C)cc3)C[C@@]21C | 0.833 µM (active) |  | 0.743 µM (active) | 1.18 µM (active) | 7.43 µM (active) | 7.43 µM (active) | 1.15 (inactive) | 0.225 | 0.142 | 0.418 µM (active) | 3.72 µM (active) | 
O=C1c2c(O)ccc(O)c2C(=O)c2c(NCCNCCO)ccc(NCCNCCO)c21 | 0.662 µM (active) | 0.166 µM (active) | 0.935 µM (active) | 3.32 µM (active) | 1.48 µM (active) | 0.662 µM (active) |  | -2.48 | -2.26 |  | 4.69 µM (active) | 0.195 µM (active)
O=C(Nc1ccc([N+](=O)[O-])cc1Cl)c1cc(Cl)ccc1O | 0.743 µM (active) |  | 1.32 µM (active) | 1.32 µM (active) | 0.526 µM (active) |  | -0.74 (inactive) | -1.01 | -1.03 | 1.05 µM (active) | 1.05 µM (active) | 
CN1CCC(=C2c3ccccc3C=Cc3ccccc32)CC1 | 16.6 µM (active) | 23.5 µM (active) | 18.7 µM (active) | inactive |  |  | 0.372 (inactive) | 0.535 | 0.739 | 13.2 µM (active) |  | 
CN1CCN2c3ccccc3Cc3ccccc3C2C1 (stereo not given) | 3.72 µM (active) |  |  |  | 23.5 µM (active) | 23.5 µM (active) |  |  |  | inactive |  | 
CNCCCC12CCC(c3ccccc31)c1ccccc12 | 20.9 µM (active) | 23.5 µM (active) | 23.5 µM (active) | 23.5 µM (active) | 9.35 µM (active) | 16.6 µM (active) | -0.42 (inactive) | 0.397 | 0.261 |  | 20.9 µM (active) | 
